PubChem BioAssay (Tox21)
Results filed as inconclusive are left out. Activity calls are given as the source filed them. Unless noted, calls follow the shape of the full dose curve.

Columns and labels:
[1] = Nuclear factor erythroid 2-related factor 2/antioxidant responsive element (Nrf2/ARE) small molecule agonists: qHTS cell viability counter screen in human keratinocytes (AID 1919968; active = well fitted curve in the direction sought with a large enough effect in the repeat runs; an effect the other way counts as inactive or inconclusive; also: nearly all actives have a fitted effect of over 55% in size; also: potency is read from the fitted curve at half-maximal effect)
Procedure, shortened: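 HaCaT ARE reporter line, 1,500 cells/well; 5 h settle, 37 C/5% CO2; cpd in DMSO pinned; 23 h exposure; CellTiter-Fluor, 1 h; fluorescence.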

[2] = Nuclear factor erythroid 2-related factor 2/antioxidant responsive element (Nrf2/ARE) small molecule agonists: luciferase reporter gene qHTS assay in human keratinocytes (AID 1919969); also: nearly all actives have a fitted effect of over 35% in size
[3] = target: Gonadotropin-releasing hormone receptor (Homo sapiens) (UniProt P30968); assay: Human gonadotropin-releasing hormone receptor (GnRHR) small molecule agonists, calcium flux assay in GnRHR-HEK293 cells (AID 1920063); also: nearly all actives have a fitted effect of over 35% in size
Procedure, shortened: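 GnRHR-HEK293, 1500 cells/well, 18 h 37 C/5% CO2; Ca dye 1 h 37 C; cpd pinned (DMSO), agonist mode; kinetic FL 480/540, 3 min, 1 s reads; 15 conc, n=3.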

[4] = target: KiSS-1 receptor (Homo sapiens) (UniProt Q969F8); assay: Human kisspeptin (KISS1R) small molecule agonists, calcium flux assay in KISS1R-HEK293 cells (AID 1920064; active = well fitted curve in the direction sought with a large enough effect in the repeat runs; an effect the other way counts as inactive or inconclusive)
Procedure, shortened: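 Stable human KISS1R HEK293 line; 18 h plating, 37 C/5% CO2; calcium dye 1 h 37 C; compound pin transfer; kinetic fluorescence Ex/Em 480/540, 3 min.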

[5] = G protein-coupled receptor (GPCR) small molecule agonists, calcium flux assay: HEK293 wild type cell line counter screen (AID 1920065)
Procedure, shortened: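 Kinetic fluorescence at Ex/Em 480/540, recorded every second over 3 min, served as the read-out after compound addition. Each compound was tested at 15 concentrations in triplicate on cells pre-loaded with calcium dye for 1 h.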

[6] = p53 small molecule agonists, cell-based qHTS assay with human liver microsomes: qHTS cell viability counter screen (AID 1963579); also: nearly all actives have a fitted effect of over 45% in size
Procedure, shortened: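 p53RE-bla cells (4,000/well) were pre-incubated 5 h at 37 C, then given compounds in DMSO plus human liver microsomes (0.5 mg/mL final) and NADPH (0.5 mg/mL final) for 16 h at 37 C. Viability was read by CellTiter-Glo luminescence.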

[7] = p53 small molecule agonists, cell-based qHTS assay: qHTS cell viability counter screen (AID 1963581); also: nearly all actives have a fitted effect of over 45% in size
Procedure, shortened: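 HCT-116 p53RE-bla cells, 4,000/well, plated 5 h before compound pin transfer; 16 h at 37 C; bla substrate 2 h RT; then CellTiter-Glo, 30 min RT, luminescence.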

[8] = cAMP Responsive Elements (CRE) small molecule agonists, cell-based qHTS assay (AID 1963590)
Procedure, shortened: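 HEK 293T CRE-bla, 2,000 cells/well, 18 h preincubation 37 C/5% CO2; cpds (DMSO) pinned, 3 h; LiveBLAzer B/G FRET substrate, 2 h RT.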

[9] = target: Beta-2 adrenergic receptor (Homo sapiens) (UniProt P07550); assay: Adrenergic beta2 receptor (ADRB2) small molecule antagonists, cell-based qHTS assay (AID 1963592); also: series mostly up to about 92 µM; nearly all actives have a fitted effect of over 50% in size
Procedure, shortened: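 Cells (CHO, stable ADRB2 overexpression) incubated 18-20hr at 37C; compounds added from DMSO; agonist mix (1nM isoproterenol, 100uM IBMX, 25uM Ro-20-1724) added; 0.5hr RT; d2-cAMP and anti-cAMP-cryptate added; 1hr RT; 665/615 nm read.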

[10] = target: Beta-2 adrenergic receptor (Homo sapiens) (UniProt P07550); assay: Adrenergic beta2 receptor (ADRB2) small molecule agonists, cell-based qHTS assay (AID 1963593);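 also: CHO cells stably overexpressing human ADRB2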
Procedure, shortened: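 CHO cells stably over-expressing ADRB2 were plated overnight at 37C, then dosed with compounds plus a stimulation mix containing 100uM IBMX and 25uM Ro-20-1724 for 0.5hr at room temperature. cAMP was measured by HTRF competition, 1hr.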

[11] = target: D(2) dopamine receptor (Homo sapiens) (UniProt P14416); assay: Dopamine D2 receptor (DRD2) small molecule agonists, cell-based qHTS assay (AID 1963594); also: nearly all actives have a fitted effect of over 35% in size
Procedure, shortened: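 cAMP accumulation in DRD2-HEK293 cells measured by HTRF after 1 h detection; compounds added 10 min before NKH477 (200nM […]) forskolin-analogue stimulation, 30 min at room temperature, with Ro20-1724 present at 0.1 mM final.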

[12] = target: D(2) dopamine receptor (Homo sapiens) (UniProt P14416); assay: Dopamine D2 receptor (DRD2) small molecule antagonists, cell-based qHTS assay (AID 1963595; active = well fitted inhibition curve with a large enough effect in the signal ratio in the repeat runs, with a control signal flat; the % refers to the signal ratio)
Procedure, shortened: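 Stable D2 receptor HEK293 line, 24 h after seeding. Compound preincubated 10 min, then quinpirole (12 nM) with forskolin analogue NKH477 (200 nM), 30 min, room temperature. Detection by time-resolved FRET of cAMP.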

[13] = p53 small molecule agonists, cell-based qHTS assay (AID 1963582; active = well fitted activation curve with a large enough effect in the signal ratio in the repeat runs, not every such curve was filed as active; the % refers to the signal ratio)
Procedure, shortened: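 Reporter line: p53RE-bla. Pre-incubation 5 h, 37 C, 5% CO2; compound (DMSO, pin tool) 16 h, 37 C; B/G FRET substrate 2 h RT; fluorescence intensity read.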

[14] = target: 5-hydroxytryptamine receptor 2A (Homo sapiens) (UniProt P28223); assay: 5-hydroxytryptamine receptor 2A (HTR2A) small molecule antagonists, cell-based qHTS assay (AID 1963586); also: nearly all actives have a fitted effect of over 45% in size; also: potency is read from the fitted curve at half-maximal effect
Procedure, shortened: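 Antagonist-mode intracellular calcium assay: DOI (4 nM) added after 5 min compound pre-incubation at room temperature to dye-loaded HTR2A-CHO cells. Fluorescence followed for 3 min, sampled every second.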

[15] = target: 5-hydroxytryptamine receptor 2A (Homo sapiens) (UniProt P28223); assay: 5-hydroxytryptamine receptor 2A (HTR2A) small molecule agonists, cell-based qHTS assay (AID 1963587); also: nearly all actives have a fitted effect of over 30% in size; also: potency is read from the fitted curve at half-maximal effect
Procedure, shortened: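 Kinetic calcium-flux fluorescence (2 min, 1 sec intervals) after compound addition in agonist mode. HTR2A-CHO cells were cultured 18 h, then dye-loaded 1 h at 37 C.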

[16] = target: Muscarinic acetylcholine receptor M1 (Homo sapiens) (UniProt P11229); assay: Cholinergic receptor muscarinic 1 (CHRM1) small molecule antagonists, cell-based qHTS assay (AID 1963588); also: nearly all actives have a fitted effect of over 40% in size; also: potency is read from the fitted curve at half-maximal effect
Procedure, shortened: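 CHRM1-CHO calcium-flux assay, antagonist mode. Cells were seeded 18 h, dye-loaded 1 h at 37 C and given compound for 5 min at RT, then acetylcholine was added at 50nM. FDSS fluorescence was read 3 min; 15 concentrations, three runs.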

[17] = target: Muscarinic acetylcholine receptor M1 (Homo sapiens) (UniProt P11229); assay: Cholinergic receptor muscarinic 1 (CHRM1) small molecule agonists, cell-based qHTS assay (AID 1963589); also: nearly all actives have a fitted effect of over 35% in size
Procedure, shortened: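 Human M1 in stable CHO line; 18 h plating, 1 h dye load 37 C; cpd added (agonist mode); Ca2+ fluorescence kinetic read, 1 s intervals; 15 conc, 3 runs.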

[18] = cAMP Responsive Elements (CRE) small molecule antagonists, cell-based qHTS assay (AID 1963591; active = well fitted inhibition curve with a large enough effect in the signal ratio in the repeat runs, not every such curve was filed as active; the % refers to the signal ratio)
Procedure, shortened: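 Beta-lactamase reporter read by FRET substrate (LiveBLAzer B/G) after 2 h at room temperature. CRE-bla HEK293T cells had received compound plus 0.25 uM (final) NKH477 for 3 h at 37 °C.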

[19] = p53 small molecule agonists, cell-based qHTS assay with rat liver microsomes: qHTS cell viability counter screen (AID 1963580); also: nearly all actives have a fitted effect of over 45% in size
Procedure, shortened: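 HCT-116 p53RE-bla, 4,000 cells/well, 5 h pre-incubation; cpd + rat liver microsomes 0.5 mg/mL + NADPH 0.5 mg/mL (final); 16 h, 37 C; CellTiter-Glo, 30 min RT; luminescence.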
% is scaled to controls: 0 for no effect and ±100 for the full control effect.

Chain of KiSS-1 receptor (Homo sapiens) (Q969F8 whole entry, looked up): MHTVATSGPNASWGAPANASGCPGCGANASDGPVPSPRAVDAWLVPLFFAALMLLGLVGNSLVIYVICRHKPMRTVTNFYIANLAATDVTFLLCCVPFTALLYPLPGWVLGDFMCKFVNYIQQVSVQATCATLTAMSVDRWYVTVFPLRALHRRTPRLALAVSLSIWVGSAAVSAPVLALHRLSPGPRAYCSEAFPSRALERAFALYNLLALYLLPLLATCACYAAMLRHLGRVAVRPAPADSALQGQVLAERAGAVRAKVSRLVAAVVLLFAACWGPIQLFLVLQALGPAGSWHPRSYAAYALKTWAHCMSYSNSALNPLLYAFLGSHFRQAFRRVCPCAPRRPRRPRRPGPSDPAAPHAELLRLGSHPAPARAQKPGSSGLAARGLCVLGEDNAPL
Chain of Beta-2 adrenergic receptor (Homo sapiens) (P07550 whole entry, looked up): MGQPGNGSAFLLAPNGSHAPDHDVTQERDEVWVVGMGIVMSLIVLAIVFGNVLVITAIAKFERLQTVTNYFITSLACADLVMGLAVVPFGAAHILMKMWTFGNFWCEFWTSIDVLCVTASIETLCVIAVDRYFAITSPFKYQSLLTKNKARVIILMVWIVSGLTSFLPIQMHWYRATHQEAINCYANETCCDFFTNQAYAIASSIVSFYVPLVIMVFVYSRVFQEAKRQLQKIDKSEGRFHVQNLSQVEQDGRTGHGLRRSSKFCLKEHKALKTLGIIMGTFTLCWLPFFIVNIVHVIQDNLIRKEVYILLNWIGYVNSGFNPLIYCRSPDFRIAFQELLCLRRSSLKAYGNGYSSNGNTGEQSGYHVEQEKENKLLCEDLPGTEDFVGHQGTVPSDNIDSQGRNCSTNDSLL
Chain of 5-hydroxytryptamine receptor 2A (Homo sapiens) (P28223 whole entry, looked up): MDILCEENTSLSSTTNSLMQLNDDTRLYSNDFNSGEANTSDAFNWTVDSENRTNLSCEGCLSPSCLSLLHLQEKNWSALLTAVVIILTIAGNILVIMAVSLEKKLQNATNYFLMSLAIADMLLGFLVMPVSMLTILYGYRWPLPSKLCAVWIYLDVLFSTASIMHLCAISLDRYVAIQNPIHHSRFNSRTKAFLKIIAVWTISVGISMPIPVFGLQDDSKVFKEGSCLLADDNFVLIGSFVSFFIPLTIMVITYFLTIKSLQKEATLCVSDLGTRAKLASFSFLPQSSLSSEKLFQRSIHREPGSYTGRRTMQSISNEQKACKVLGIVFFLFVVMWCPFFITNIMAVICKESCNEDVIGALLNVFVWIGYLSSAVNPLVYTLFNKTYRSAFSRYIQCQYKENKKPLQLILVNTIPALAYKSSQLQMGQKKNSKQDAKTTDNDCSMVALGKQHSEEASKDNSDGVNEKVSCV
Chain of Gonadotropin-releasing hormone receptor (Homo sapiens) (P30968 whole entry, looked up): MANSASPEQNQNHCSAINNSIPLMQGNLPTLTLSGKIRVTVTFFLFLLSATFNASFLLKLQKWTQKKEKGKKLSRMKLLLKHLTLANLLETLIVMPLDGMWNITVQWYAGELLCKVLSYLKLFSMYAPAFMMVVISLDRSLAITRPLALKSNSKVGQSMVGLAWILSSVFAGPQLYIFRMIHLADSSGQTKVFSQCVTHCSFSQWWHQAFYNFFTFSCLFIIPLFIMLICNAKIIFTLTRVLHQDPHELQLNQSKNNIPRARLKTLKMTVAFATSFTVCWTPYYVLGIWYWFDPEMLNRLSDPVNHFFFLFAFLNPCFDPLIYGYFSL
Chain of D(2) dopamine receptor (Homo sapiens) (P14416 whole entry, looked up): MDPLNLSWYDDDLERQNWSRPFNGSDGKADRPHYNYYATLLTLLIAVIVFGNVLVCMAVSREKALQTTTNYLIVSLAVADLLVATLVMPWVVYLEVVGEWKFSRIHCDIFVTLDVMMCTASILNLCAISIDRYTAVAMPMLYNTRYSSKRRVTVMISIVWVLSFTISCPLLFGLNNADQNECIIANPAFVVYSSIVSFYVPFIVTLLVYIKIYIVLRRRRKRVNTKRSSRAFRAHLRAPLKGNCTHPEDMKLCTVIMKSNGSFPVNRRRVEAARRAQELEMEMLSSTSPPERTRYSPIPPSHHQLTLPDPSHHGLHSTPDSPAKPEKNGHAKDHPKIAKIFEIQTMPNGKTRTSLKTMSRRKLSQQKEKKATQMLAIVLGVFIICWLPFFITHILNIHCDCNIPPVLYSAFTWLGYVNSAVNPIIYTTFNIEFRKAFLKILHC
Chain of Muscarinic acetylcholine receptor M1 (Homo sapiens) (P11229 whole entry, looked up): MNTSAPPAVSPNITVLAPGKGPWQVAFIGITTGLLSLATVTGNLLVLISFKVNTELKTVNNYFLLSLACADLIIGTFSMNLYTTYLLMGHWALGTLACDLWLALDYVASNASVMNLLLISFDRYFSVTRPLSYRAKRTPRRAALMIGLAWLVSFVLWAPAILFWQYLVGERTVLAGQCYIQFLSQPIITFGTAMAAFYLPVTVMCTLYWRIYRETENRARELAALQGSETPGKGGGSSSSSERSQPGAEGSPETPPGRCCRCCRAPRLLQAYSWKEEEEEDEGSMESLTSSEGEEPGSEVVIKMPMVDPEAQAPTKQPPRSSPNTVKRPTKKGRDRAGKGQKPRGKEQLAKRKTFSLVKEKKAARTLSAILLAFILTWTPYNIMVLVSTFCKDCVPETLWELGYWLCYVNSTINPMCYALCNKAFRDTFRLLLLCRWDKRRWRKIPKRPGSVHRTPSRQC

CCOCCn1c(N2CCCN(C)CC2)nc2ccccc21
inactive: Potency [1] | Potency [2] | Potency [3] | Potency [4] | Potency [5] | Potency [6] | Potency [7] | Potency [8] | Potency [9] | Potency [10] | Potency [11] | Potency [12]

CCCCCCCCCCCCCCCCCCCl
inactive: activity change, negative = cytotoxicity [1] -0.678% [at 8.39 µM] | activity, positive = activation [2] -2.4% [at 8.39 µM] | activity change [3] 0.0314% [at 5.22 µM, stronger effect = higher value] | activation [4] 6.45% [at 6.97 µM] | activation [5] 0.281% [at 5.23 µM] | activity change, negative = cytotoxicity [6] 1.68% [at 5.99 µM] | activity change, negative = cytotoxicity [7] -9.11% [at 5.99 µM] | activation [13] -3.59% [at 5.99 µM] | activity, negative = inhibition [14] -6.54% [at 5.62 µM] | activation [15] -0.0042% [at 7.02 µM] | activity, negative = inhibition [16] 10% [at 5.58 µM] | activation [8] 0.946% [at 8.39 µM] | activity change, negative = inhibition [9] 8.82% [at 8.39 µM] | activation [11] 0.784% [at 8.39 µM] | activity change, negative = inhibition [12] 3.22% [at 8.38 µM]

O=C=NC1CCC(CC2CCC(N=C=O)CC2)CC1 (configuration not stated)
inactive: Potency [2] | Potency [3] | Potency [4] | Potency [5] | Potency [6] | Potency [7] | Potency [13] | Potency [17] | Potency [8] | Potency [18] | Potency [9] | Potency [10] | Potency [11]
active: Potency [1] 12.2 µM | Potency [14] 2.98 µM | Potency [15] 1.95 µM | Potency [16] 4.21 µM

CO/N=C(/C(=O)N[C@@H]1C(=O)N2C(C(=O)O)=C(Cn3nnc(C)n3)CS[C@H]12)c1csc(N)n1
inactive: Potency [1] | Potency [2] | Potency [3] | Potency [4] | Potency [5] | Potency [6] | Potency [19] | Potency [16] | Potency [17] | Potency [8] | Potency [18] | Potency [9] | Potency [10] | Potency [11] | Potency [12]

Oc1ccccc1F
inactive: Potency [1] | Potency [2] | Potency [3] | Potency [4] | Potency [5] | Potency [6] | Potency [7] | Potency [15] | Potency [16] | Potency [17] | Potency [8] | Potency [18] | Potency [9] | Potency [11] | Potency [12]

Cc1ccc(C)c([N+](=O)[O-])c1
inactive: Potency [1] | Potency [2] | Potency [3] | Potency [4] | Potency [5] | Potency [6] | Potency [19] | Potency [14] | Potency [16] | Potency [17] | Potency [8] | Potency [18] | Potency [9] | Potency [11] | Potency [12]

CN1CCC(OC(c2ccccc2)c2ccccc2)CC1
inactive: Potency [1] | Potency [2] | Potency [3] | Potency [4] | Potency [5] | Potency [6] | Potency [19] | Potency [17] | Potency [8] | Potency [18] | Potency [10] | Potency [11]
active: Potency [16] 0.0818 µM

CCOc1ccc(NS(=O)(=O)c2ccc(N)cc2)nn1
inactive: Potency [1] | Potency [2] | Potency [3] | Potency [4] | Potency [5] | Potency [6] | Potency [7] | Potency [14] | Potency [15] | Potency [16] | Potency [17] | Potency [8] | Potency [18] | Potency [9] | Potency [11] | Potency [12]

COc1cc(S(=O)(=O)Nc2ccccc2)c(OC)cc1N
inactive: Potency [1] | Potency [2] | Potency [3] | Potency [4] | Potency [5] | Potency [6] | Potency [7] | Potency [14] | Potency [15] | Potency [16] | Potency [17] | Potency [8] | Potency [18] | Potency [9] | Potency [11] | Potency [12]

CC(C)(CO)[N+](=O)[O-]
inactive: Potency [1] | Potency [2] | Potency [3] | Potency [4] | Potency [5] | Potency [6] | Potency [7] | Potency [14] | Potency [15] | Potency [16] | Potency [17] | Potency [8] | Potency [18] | Potency [9] | Potency [10] | Potency [11] | Potency [12]

N#CCCN(CCO)CCO
inactive: Potency [1] | Potency [2] | Potency [3] | Potency [4] | Potency [5] | Potency [6] | Potency [7] | Potency [14] | Potency [15] | Potency [16] | Potency [17] | Potency [8] | Potency [18] | Potency [10] | Potency [11]

BrCCOc1ccccc1
inactive: Potency [1] | Potency [2] | Potency [3] | Potency [4] | Potency [5] | Potency [6] | Potency [7] | Potency [14] | Potency [15] | Potency [16] | Potency [17] | Potency [8] | Potency [18] | Potency [9] | Potency [11] | Potency [12]
